Screens: PubChem, several laboratories
Rows were chosen to be rich in hits. Some 4.6% of all compounds tested hit in one or more screens of this group.
AHR act = AHR activators, primary screen, cell-based, luminescence, luciferase reporter, human. Aryl hydrocarbon receptor (Homo sapiens), P35869. activation, % at 5 µM. AID 2796, 2010. 320,000 tested, 2.5% active. AHR-responsive luciferase reporter cells; in the data active means activation above about 47%;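 further: 0% = vehicle wells and 100% = reference agonist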
Target sequence (P35869 whole entry, looked up): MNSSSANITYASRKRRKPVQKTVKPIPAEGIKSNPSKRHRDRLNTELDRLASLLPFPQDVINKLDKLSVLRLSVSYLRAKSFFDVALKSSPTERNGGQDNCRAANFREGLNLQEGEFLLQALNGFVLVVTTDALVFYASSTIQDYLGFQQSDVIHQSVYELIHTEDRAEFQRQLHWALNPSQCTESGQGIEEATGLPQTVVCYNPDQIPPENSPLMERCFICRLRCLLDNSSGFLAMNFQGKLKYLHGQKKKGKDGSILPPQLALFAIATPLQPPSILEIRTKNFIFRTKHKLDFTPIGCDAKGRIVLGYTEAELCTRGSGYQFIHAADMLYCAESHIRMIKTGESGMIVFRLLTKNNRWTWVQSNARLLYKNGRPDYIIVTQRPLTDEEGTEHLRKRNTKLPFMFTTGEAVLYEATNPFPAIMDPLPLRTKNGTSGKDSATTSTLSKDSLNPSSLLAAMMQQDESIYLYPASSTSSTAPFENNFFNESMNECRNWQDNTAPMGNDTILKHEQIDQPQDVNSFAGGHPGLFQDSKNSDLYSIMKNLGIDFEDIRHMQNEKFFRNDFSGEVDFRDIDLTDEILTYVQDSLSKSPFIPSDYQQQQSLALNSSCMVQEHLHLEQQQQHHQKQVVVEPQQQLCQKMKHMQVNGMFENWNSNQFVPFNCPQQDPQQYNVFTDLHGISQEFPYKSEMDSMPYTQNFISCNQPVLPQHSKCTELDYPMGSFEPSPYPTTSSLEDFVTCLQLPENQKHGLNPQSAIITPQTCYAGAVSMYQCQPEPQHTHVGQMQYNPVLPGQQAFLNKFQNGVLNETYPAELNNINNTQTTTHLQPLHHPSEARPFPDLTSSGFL
HSF-1 act = HSF-1 activators, primary screen, NIH3T3-HGL cells, MG132 stress, luminescence, single point; activation, % at 9 µM; NIH3T3-HGL HSF-1 luciferase reporter, 8 h; 100% = twice DMSO control signal; 300,000 tested, 1.7% active; AID 504408, 2011;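 active means mean replicate activation of at least 50% with a set share of replicates each reaching 50%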;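 further: 0% = median of the neutral control wells and 100% = twice that signal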
GAA850 FXN act = FXN promoter activators, primary screen, cell-based, luciferase luminescence, HEK293 lucGAA850; HEK293 lucGAA850 FXN promoter luciferase reporter, 24 h; percent of 10 µM SAHA response; activation, % at 6 µM; 360,000 tested, 0.56% active; AID 540364, 2011;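 active means activation above the average of all compounds screened plus 3 SD, cutoff fixed separately per campaign, cut at about 7.5% in these data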;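 further: 0% = DMSO wells and 100% = 10 µM SAHA wells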
HSF1 inh = HSF1 inhibitors in luciferase reporter cells, primary screen, cell-based, NIH3T3, luminescence; NIH3T3-HGL HSE-luciferase, MG132-induced, luminescence 8 h; hits give low values; activity change, negative = inhibition, % at 7.5 µM (by protocol); 300,000 tested, 0.77% active;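 active means more than half of replicate wells show activity change below -50%, luminescence cut by over half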;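 further: luciferase reports HSF-1 transcriptional activity via heat shock element; 0% = median of DMSO wells and -100% = zero luminescence signal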
AHR act cf = AHR activators, confirmation, cell-based, luminescence, luciferase reporter, human. shares compounds with AHR act. human cells, AHR-responsive luciferase reporter. activation, % at 9 µM. 2,300 tested, 87% active; in the data active means activation above about 49%;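 further: HepG2 hepatoma cells carrying a DRE-driven firefly luciferase reporter; 0% = vehicle wells and 100% = reference agonist wells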
PXR act counter = human PXR activators, counter-screen for AHR activator project, cell-based, luciferase luminescence; shares compounds with AHR act; cell-based PXR reporter; activation, % at 11.6 µM; 2,300 tested, 88% active; AID 434939, 2010; in the data active means activation above about 11%;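 further: human hepatoma DPX-2 cells expressing full-length human PXR; 0% = DMSO and 100% = reference agonist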
Starred values were filed as active, the others as inactive; / = no result shown.

SMILES | AHR act | HSF-1 act | GAA850 FXN act | HSF1 inh | AHR act cf | PXR act counter
O=C(Cn1nc(-c2ccccc2)ccc1=O)NCc1ccc(F)cc1 | 2 | -9 | 1 | -2 | / | /
O=C(NC1=NCCS1)c1cccc(OC(F)F)c1 | 11 | 47 | 3 | 11 | / | /
Cc1cccc(NC2=C(NC(=O)c3ccccc3)C(=O)c3ccccc3C2=O)c1 | 106* | 36 | -3 | 12 | 103* | 124*
COC(=O)c1ccc(COc2ccc(C(C)(C)C)cc2)o1 | 4 | 22 | 5 | 13 | / | /
O=C(Nc1ccc2c(c1)OCCO2)c1oc2ccccc2c1NC(=O)C1CC1 | 16 | -13 | 5 | -6 | / | /
CCN(CC)Cc1c(O)ccc2c(C)c(CC(=O)OC)c(=O)oc12 | -3 | -53 | 0 | -41 | / | /
Fc1cccc(NC(=S)Nc2cccc3ccccc23)c1 | 82* | 24 | 1 | 7 | 62* | 100*
COc1ccc(Nc2ncnc3nc[nH]c23)cc1OC | 90* | 9 | 0 | -1 | 75* | 21*
Cc1ccccc1C(=O)Nc1ccc(Br)c(C)n1 | 88* | 46 | 3 | 18 | 130* | 52*
COC(=O)c1ccc2nc(NC(=O)C3CCCCC3)sc2c1 | 4 | 5 | 3 | -8 | / | /
CCOC(=O)C1NN=C(C(=O)c2ccccc2)C1c1ccccc1 (stereo unspecified) | -1 | 31 | 0 | 1 | / | /
COCCNC(=S)N=Nc1c(O)[nH]c2c(C)cc(C)cc12 | 116* | -2 | -2 | -3 | 93* | 71*
c1cc(-c2cccs2)nc(-c2cccs2)c1 | 96* | 21 | 0 | 11 | 84* | 16*
O=C(Nc1ccc(F)cc1)c1cnc(-c2ccccc2)nc1-c1ccccc1 | 124* | -1 | -1 | 9 | 53* | 81*
CCOC(=O)c1c(NC(=O)/C=C/C(=O)O)sc(C)c1-c1ccc(F)cc1 | 4 | -3 | -3 | 1 | / | /
COc1ccccc1C(CNC(=O)c1ccc(NS(=O)(=O)c2ccc(C(C)=O)cc2)cc1)N1CCCC1 (stereo unspecified) | / | / | 0 | / | / | /
CCOC(=O)C1=C(C)NC(=S)NC1C (stereo unspecified) | 2 | -7 | 3 | 1 | / | /
Cc1[nH]c2ccccc2c1/C=C/C(=O)c1ccccc1 | 129* | 47 | 3 | 19 | 123* | 73*
COc1ccc(-c2cc(C)no2)cc1S(=O)(=O)N1CCCN(Cc2ccccc2Cl)C1 | 2 | -6 | -1 | -4 | / | /
c1ccc(-c2n[nH]c(-c3ccccn3)n2)cc1 | 90* | 12 | 4 | 9 | 81* | 24*
COc1ccccc1NC1=C(Cl)C(=O)N(c2ccccc2)C1=O | -6 | -1 | 2 | -7 | / | /
COc1ccc(C(=O)Nc2ccnn2C2CCN(C(=O)CCC(F)(F)F)CC2)cc1 | 0 | 4 | 0 | 2 | / | /
Nc1c(C(=O)c2ccccc2)oc2ccccc12 | 112* | -14 | 5 | 5 | 140* | 24*
O=C(NC1CCCC1)c1c[nH]c2ccc(F)cc2c1=O | 14 | -9 | 1 | 0 | / | /
NS(=O)(=O)c1ccc(CNC(=O)Cc2cccs2)cc1 | 0 | -23 | 1 | 3 | / | /
SMILES | AHR act | HSF-1 act | GAA850 FXN act | HSF1 inh | AHR act cf | PXR act counter
COc1ccc(-c2[nH]ncc2/C=C(\C#N)C(=O)NC2CC2)cc1 | 29 | -4 | 2 | -8 | / | /
CC(C)c1ccc(NC(=O)c2sccc2-n2cccc2)cc1 | 84* | 29 | 5 | 13 | 113* | 46*
COC(=O)c1ccc(CNC(=O)c2ccc(NS(=O)(=O)c3ccc4[nH]c(=O)[nH]c4c3)cc2)cc1 | -2 | -5 | 0 | 4 | / | /
CC1CCCC/C1=N\NC(=S)Nc1cccnc1 (stereo unspecified) | 113* | 8 | 0 | 6 | 73* | 12*
c1coc(C2Nc3ccccc3-c3nc4ccccc4n32)c1 (stereo unspecified) | 129* | 27 | 2 | 10 | 49* | 71*
O=C(Nc1nc2c(Br)cccc2s1)C1CC1 | 132* | 4 | -1 | 6 | 97* | 18*
Cc1ccccc1NS(=O)(=O)c1cc(C(=O)Nc2cccnc2)ccc1C | 83* | -12 | 0 | -12 | 70* | 104*
Cn1nc(-c2ccc(Cl)cc2)c2cc(C(=O)N3CCN(c4ccccn4)CC3)sc21 | 106* | 15 | -1 | 6 | 71* | 45*
CCCSc1nnc(C(C)C)n1N | 1 | -3 | -2 | -8 | / | /
Fc1ccc(COc2ccccc2C(=S)N2CCCC2)cc1 | 5 | 33 | 0 | 1 | / | /
Nc1c(C(=O)Nc2ccc(Cl)cc2)oc2ccccc12 | 107* | 31 | 5 | 26 | 132* | 60*
O=C(CCN1C(=O)c2ccccc2C1=O)Nc1ccc(-c2cn3ccsc3n2)cc1 | 102* | 12 | -4 | 11 | 125* | 25*
c1ccc(-c2noc(-c3cccc4ccccc34)n2)nc1 | 103* | -14 | 1 | -19 | 21 | 10
O=C(CSc1nc2ccccc2c2nc3ccccc3n12)NCc1ccco1 | 80* | 103* | 2 | 45 | 50* | 48*
Cc1nc(NC(=O)CSc2nnc(-c3ccc4c(c3)OCO4)o2)c(Cl)cc1Cl | 128* | 22 | 2 | 4 | 105* | 88*
CNC(=O)Nc1ccc(C2SCCS2)cc1 | 5 | 31 | 2 | 8 | / | /
S=c1nc2ccccc2c2nc(-c3ccccc3Br)[nH]n12 | 123* | 15 | 1 | 6 | 130* | 38*
COC(=O)c1sc(NC(=O)COc2ccccc2)nc1C | 7 | 29 | 4 | 17 | / | /
CC(=O)NC1=NN(C(C)=O)C(c2cccs2)S1 (stereo unspecified) | 0 | -14 | -1 | -7 | / | /
Cc1ccc(OCCNC(=O)CCC(=O)N2CCOCC2)cc1 | 0 | 13 | -2 | -1 | / | /
CSc1ncc(C(=O)Nc2ccc(Cl)cc2)c(C)n1 | 94* | 0 | 1 | 2 | 100* | /
Cn1c(SCC(=O)N/N=C/C=C\c2ccccc2[N+](=O)[O-])nc2ccccc21 | 108* | 2 | 0 | -6 | 55* | 81*
CCOc1ccc(-c2nc(CSc3nnc(N)s3)cs2)cc1OC | 24 | 22 | 3 | 9 | / | /
O=C1CC(c2ccccc2)CC(O)=C1C=Nc1ccccc1O (stereo unspecified) | 36 | 36 | 6 | -3 | / | /
